# Screens (PubChem)
# NPC1 promoter act = activators of NPC1 promoter; 320,000 compounds, 2.4% hits; Potency, µM (highest dose often 9.22 µM), for the others: at the highest dose activation, most hits filed as activators; Huh7 NPC1 promoter luciferase reporter, 24 h; also: % of control where 0% means no effect; nearly all actives have a fitted effect of over 60% in size
#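 Luminescence from an NPC1 promoter-driven luciferase reporter in stably transfected Huh7 cells was measured after 24 h compound treatment at 37 °C, followed by 10 min ambient incubation with luciferase detection reagent.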
# FLuc modulator = inhibits or activates purified firefly luciferase, miR-21 counter-screen; Potency, µM (highest dose often 57.5 µM), inactives show at the top dose activity change, negative = inhibition, actives largely listed as inhibitors; 360,000 compounds, 6.9% hits; P08659; purified FLuc, Km substrates, luminescence inhibition; AID 588342;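 also: plate controls were vehicle for no effect and reference inhibitor for full effect; nearly all actives have a fitted effect of over 55% in size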
# Target sequence (P08659 whole entry, looked up): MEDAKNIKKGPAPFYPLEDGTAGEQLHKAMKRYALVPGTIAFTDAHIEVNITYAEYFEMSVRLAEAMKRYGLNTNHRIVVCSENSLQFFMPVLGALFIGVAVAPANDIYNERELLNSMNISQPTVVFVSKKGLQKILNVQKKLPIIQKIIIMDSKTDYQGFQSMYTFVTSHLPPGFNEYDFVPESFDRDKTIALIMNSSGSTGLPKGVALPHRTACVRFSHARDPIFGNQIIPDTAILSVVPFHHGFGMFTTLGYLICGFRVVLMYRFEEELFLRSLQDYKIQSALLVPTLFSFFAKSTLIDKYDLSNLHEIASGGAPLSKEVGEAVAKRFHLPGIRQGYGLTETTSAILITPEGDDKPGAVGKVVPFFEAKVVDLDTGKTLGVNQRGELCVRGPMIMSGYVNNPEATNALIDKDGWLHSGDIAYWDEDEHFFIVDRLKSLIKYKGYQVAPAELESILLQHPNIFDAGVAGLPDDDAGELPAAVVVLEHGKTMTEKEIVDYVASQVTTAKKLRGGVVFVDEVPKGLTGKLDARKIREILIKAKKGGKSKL
#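 Biochemical qHTS of compounds, final roughly 60 µM downward over six points, against 10 nM purified firefly luciferase using Km concentrations of substrates (10 uM D-luciferin, 10 uM ATP) in Tris acetate pH 7.5 buffer; luminescence output.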
# SMN2 splice enh = enhancers of SMN2 splice variant expression. HEK293 SMN2-luciferase splicing reporter, luminescence, 30-36 h. Potency, µM (doses to about 46.1 µM), for inactives: top-dose activity change, positive = activation, actives largely listed as activators. 210,000 compounds, 2.8% hits. AID 1458; also: % of control where 0% means no effect; nearly all actives have a fitted effect of over 55% in size
#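 qHTS luciferase splicing reporter: luminescence rises when SMN2 exon 7 is included in transfected HEK293 cells. Compound exposure lasted 30-36 h at 37C, with 4.5 mM final sodium butyrate as control, followed by a ONE-Glo read.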
# Rab9 prom act = activates the Rab9 promoter. Huh7 Rab9 promoter-luciferase reporter, luminescence, 24 h. 320,000 compounds, 2.8% hits. Potency, µM (doses to about 9.22 µM), for inactives: at the top dose activation, negative = inhibition, hits mostly activators. AID 485297; also: % of control where 0% means no effect; nearly all actives have a fitted effect of over 60% in size
#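 Using Huh7 cells stably transfected with Rab9 promoter–luciferase, compounds were incubated 24 h at 37 °C, 5% CO2; luciferase luminescence was read 10 min after reagent addition.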
# ELG1 repair inh = inhibitors of ELG1-dependent DNA repair in HEK293T cells | HEK293T ELG1-luciferase reporter, luminescence, 16 h; DNA damage induced by 5-fluorouridine | Potency, µM (doses to about 46.1 µM), without a hit: at the highest dose activity change, negative = inhibition, hits mostly inhibitors | 330,000 compounds, 2.3% hits; also: % is scaled to controls: 0 for no effect and ±100 for the full control effect; nearly all actives have a fitted effect of over 55% in size
#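 Overnight (16 hr) co-exposure of 2,000 cells/well to 5-fluorouridine and compound at 37 °C preceded detection. Luciferase was quantified via ONE-Glo luminescence; loss of signal denotes inhibition.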
# ELG1 genotoxic = genotoxicity induction in ELG1-luciferase HEK293T cells; 330,000 compounds, 1.3% hits; HEK293T ELG1-luciferase reporter, luminescence, 16 h; Potency, µM (doses to about 46 µM), without a hit: at the top dose activity change, positive = activation, usual class: activators; also: % of control where 0% means no effect; nearly all actives have a fitted effect of over 60% in size
#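 Cells (2,000/well) expressing the ELG1-luciferase fusion are dosed by pin tool and kept 16 hr at 37 °C, 5% CO2. Signal comes from ONE-Glo luciferase reagent after 30 min at room temperature.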
# Numbers without * were called inactive; ? = inconclusive; · = not tested or not shown; [ ] = dose if it differs, or a comment. Only some compounds are listed: those with a hit (about 9.4% of all), similar ones and a draw of the others. Calls follow the shape of the dose curve; as a rule, active = well fitted curve in the direction sought with a large enough effect; inconclusive = small, poorly fitted or top-dose-only effect, or another doubt; inactive = no such curve, though single readings can be large; an effect the other way counts as inactive or inconclusive. Potency is read from the fitted curve at half-maximal effect.
SMILES,NPC1 promoter act,FLuc modulator,SMN2 splice enh,Rab9 prom act,ELG1 repair inh,ELG1 genotoxic
CC(C)N=Cc1c(O)[nH]c2ccccc12,2%,3%,-4%,-7%,-2%,1%
CN(C)S(=O)(=O)c1cccc(NC(=S)NC23CC4CC(CC(C4)C2)C3)c1,-1%,2%,·,-1%,-16%,-17%
CCCCCC(=O)c1c(C)[nH]c(C(=O)OCC)c1C,5%,?,-1%,6%,26%,0%
Cc1cc(/C=C2\SC(=Nc3ccccc3)NC2=O)c(C)n1-c1ccc(S(N)(=O)=O)cc1,-13%,?,-24%,-10%,11µM*,-8%
CCOC(=O)N1CCC(NC(=O)CS(=O)(=O)Cc2nc(-c3cccc(Cl)c3)oc2C)CC1,1%,1%,·,-4%,15µM*,-7%
CSc1cccc(NC(=O)/C=C/c2ccccc2)c1,3.2µM*,4.8µM*,?,2.2µM*,?,13%
O=C(N/N=C\c1ccc(F)cc1)c1csnn1,24%,24µM*,6%,22%,?,?
CC1CCc2c(sc(NC(=O)Cc3ccccc3)c2C(=O)Nc2ccc(Cl)cc2)C1 (centres undefined),·,-1%,0%,·,·,·
Cc1ccc(C2=CC(c3c(F)cccc3Cl)n3ncnc3N2)cc1C (centres undefined),·,-12%,·,·,·,·
CC(C)NC(=S)N/N=C/c1sc(N2CCCCC2)nc1-c1cccs1,-4%,3µM*,-15%,13%,?,9%
Cc1nc2nc(-c3ccc(F)cc3)cn2nc1C,?,2.1µM*,·,0.28µM*,?,1.6µM*
CCCCn1c(=N)n(CC(=O)c2ccc(OC)cc2)c2ccccc21,-3%,-1%,·,-6%,?,-7%
COc1ccc2nc(N3CCN(C(=O)C4COc5ccccc5O4)CC3)sc2c1 (centres undefined),2.8µM*,6µM*,·,2µM*,?,9%
COC(=O)c1ccc(OCC(=O)c2ccc(C)c(C)c2)cc1,26%,?,19%,22%,?,3%
COc1ccc2c(c1)c1c(c(=O)n(CCc3ccccc3)c(=O)n1Cc1cccc(F)c1)n2C,·,0%,·,·,·,·
CC(C)C(=O)OCc1cc(=O)n2nc(C3CC3)sc2n1,·,7%,·,·,·,·
N[C@@H](Cc1cccc([N+](=O)[O-])c1)C(=O)O,·,·,6%[9.22 µM],·,·,·
Cc1ccc(C(=O)Nc2ccccc2C(=O)Nc2ccccn2)cc1Cl,2%,5.4µM*,·,17%,-17%,3%
Clc1ccc(OCCCN2CCCCC2)c(Br)c1,?,15µM*,?,?,?,9%
CC(C)(C)c1ccc(-c2cc(N)n[nH]2)cc1,0%,9.5µM*,-12%,-5%,?,3%
Nc1ccc(-c2nc3ccc([N+](=O)[O-])cc3[nH]2)cc1,2.2µM*,3.4µM*,3.5µM*,1.4µM*,?,3.7µM*
O=C(Nc1nccs1)C(Br)C(Br)c1ccccc1 (centres undefined),1.1µM*,4.8µM*,·,0.5µM*,?,?
CCCCC(=O)N1CCCC(c2nc(-c3cccc(OC)c3)no2)C1 (centres undefined),?,17µM*,·,?,?,14%
Brc1ccc(-c2cn3nc4c(nc3n2)CCCC4)cc1,0.1µM*,0.27µM*,4µM*,0.28µM*,?,?
O=C(/C=C/c1c(F)cccc1Cl)Nc1nc2ccccc2[nH]1,3.2µM*,-19%,7.1µM*,2.8µM*,?,?
SMILES,NPC1 promoter act,FLuc modulator,SMN2 splice enh,Rab9 prom act,ELG1 repair inh,ELG1 genotoxic
CCC(=O)Nc1ccc2c(c1)ncn2-c1ccc(OC)cc1,12%,27µM*,13µM*,19%,?,18µM*
CCOC(=O)C1=C(COC(=O)CCOc2ccc(C)cc2)NC(=O)NC1C (centres undefined),-10%,-1%,·,-8%,26µM*,20%
c1ccc(N2CCN(c3ncnc4c3oc3ccccc34)CC2)cc1,3%,-10%,-17%,-1%,?,-23%
COC(=O)c1cc2oc3ccccc3c2n1Cc1nc(-c2cccc(Cl)c2)oc1C,·,-2%,·,·,·,·
COc1cccc(OC)c1C(=O)Nc1cccc(-c2nc3ccccc3[nH]2)c1,-2%,-2%,·,-2%,-19%,-1%
Nc1c(-c2ccc(Cl)cc2)cnn1-c1cccc(C(F)(F)F)c1,?,?,-11%,?,?,7%
O=C(NCCc1csc(-c2ccccc2)n1)c1ccc(Br)o1,1%,-12%,-23%,-2%,-15%,2%
CCCCC(=O)OCC(=O)Nc1ccc(C)c(F)c1,1%,17µM*,-13%,-8%,3%,2%
CC(C)(C)OC(=O)N1CCN(C(=O)c2[nH]cnc2C(=O)Nc2ccc(Cl)cc2)CC1,·,·,·,·,21µM*,-8%
CCC(=O)Nc1cc(NC(=O)CSc2ncc(-c3ccc(F)cc3)n2Cc2ccco2)ccc1C,2.8µM*,12µM*,16%,?,?,18µM*
O=[N+]([O-])c1ccc(S(=O)(=O)NCc2nc3cccnc3n2Cc2ccccc2Cl)cc1,·,-10%,·,·,·,·
CCOC(=O)Cn1c(=O)n(C2CCCCC2)c2nc(-c3ccc(C(C)C)cc3)nc(C(N)=O)c21,·,0%,·,·,·,·
CCOC(=O)COc1ncn(-c2ccccc2)n1,0%,-15%,-9%,1%,-5%,-1%
Cc1ccc(N2CCN(C(=O)NCc3noc4ccccc34)CC2C)cc1 (centres undefined),·,1%,·,·,·,·
COc1ccccc1/C=N/N1C(=O)c2cccc3cccc(c23)C1=O,-3%,0%,18%,-3%,5%,0%
S=c1[nH]nc(-c2c[nH]c3ccccc23)o1,0%,?,·,-5%[1.84 µM],-1%,4%
COc1cccc(/C=C2\Oc3cc(OCC(=O)N4Cc5ccccc5C[C@H]4C(=O)O)ccc3C2=O)c1,0%,3µM*,·,-1%,6%,0%
Nc1c(-c2ccccc2)cnn1-c1cccc([N+](=O)[O-])c1,?,15µM*,19%,?,?,?
CCOC(=O)c1[nH]c(C)c(CCC(=O)NCc2ccccc2Cl)c1C,·,7%,·,·,·,·
CCCC(=O)N1CCc2cc(-c3nc(N)sc3C)ccc21,?,12µM*,·,3.2µM*,?,?
CCOc1cccc(-c2nc3cc(C)ccc3o2)c1,13%,0.95µM*,13µM*,?,?,?
COc1ccc(C)cc1Nc1cc(C)nc(C)n1,·,4%,·,·,·,·
